Measurements taken from PubChem BioAssay AID1918990 (ICCB-Longwood Screening Facility, Harvard Medical School, 2023).
Screen size: about 29,000 compounds; about 85 (0.3%) were called active.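 Rule for the calls: active = replicate mean overnight rise in green fluorescent reporter signal, 3 or more SD over negative controls; inactive = the rest.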 Only a selection was taken, and actives are over-represented in it overall.

Assay: fixK promoter GFP reporter activation – B. multivorans, primary screen (AID 1918990)
Settings: 18 h, hits give high values

Structure (SMILES) | z-score
Cc1cc(C)cc(NS(=O)(=O)c2ccc3[nH]cc(C(=O)N4CCCCC4)c(=O)c3c2)c1 | -1.09 (inactive)
CCC(=O)N1CCc2cc(Br)cc(S(=O)(=O)CCC(=O)NCCc3ccc(OC)c(OC)c3)c21 | 2.58 (inactive)
Cc1ccn2c(Nc3ccc4c(c3)OCCO4)c(-c3ccc(C)s3)nc2c1 | 0.86 (inactive)
Cc1ccc(CN(C)S(=O)(=O)c2c(Cl)nc3sccn23)o1 | 1.01 (inactive)
Cn1ccnc1C(O)c1cc2n(n1)CCN(Cc1cccc(Cl)c1)C2 (stereo unspecified) | 0.34 (inactive)
CN(Cc1cnn(-c2ccc(F)cc2)c1)C(=O)C(C)(C)N1CCOCC1 | -1.96 (inactive)
Cc1c(C(=O)N2CCC3(CC2)OCCCC3O)n(C)c2ccccc12 (stereo unspecified) | -0.28 (inactive)
CCOc1ccc(N2CC(c3nc4ccccc4n3CCOc3ccc(OC)cc3)CC2=O)cc1 (stereo unspecified) | -4.05 (inactive)
Cc1ccc(-c2nc(S(=O)(=O)c3ccc(C)cc3)c(N3CCCCCC3)o2)cc1 | -0.18 (inactive)
Cn1nnnc1SCCNCc1ccc(Cl)c(Cl)c1 | -2.02 (inactive)
COc1c(Cl)cc(C(=O)N(Cc2ccccc2F)C2CCS(=O)(=O)C2)cc1Cl (stereo unspecified) | -0.89 (inactive)
COc1cc(OC)c(NC(=O)c2c3c(nn2C)-c2ccccc2SC3)cc1Cl | 1.42 (inactive)
CC(C)(C)NC(=O)CSc1nc(-c2ccc(F)cc2)cc(C(F)(F)F)n1 | -1.55 (inactive)
CCn1c(C(=O)Nc2cc(Cl)ccc2C)cc2sc(Cl)cc21 | -0.88 (inactive)
CCn1c(=O)c(=O)n(CC)c2cc(N3CCCCC3)c(NC(=O)c3ccc(Cl)cc3)cc21 | 15.3 (active)
COc1ccccc1CNC(=O)Cn1nccc1C1CCCNC1 (stereo unspecified) | 0 (inactive)
Cc1ccc(C)c(N2CCN(C(=O)CN3C(=O)COc4ccc(S(=O)(=O)N5CCCCCC5)cc43)CC2)c1 | -0.13 (inactive)
COc1cccc(-c2nc(CS(=O)(=O)CC(=O)NCCc3ccc(OC)c(OC)c3)c(C)o2)c1 | -0.64 (inactive)
COc1ccc(NC(=O)CSc2nc3ncccc3[nH]2)c(OC)c1 | 1.38 (inactive)
CCCn1nccc1S(=O)(=O)NCc1csc(-c2cnccn2)n1 | -1.08 (inactive)
COc1ccc(CNC(=O)Cn2nnc(-c3ccc(S(C)(=O)=O)cc3)n2)cc1 | 0.3 (inactive)

Structure (SMILES) | z-score
COc1ccc(CNC(=O)c2cc3c(=O)[nH]c4ccc(C)cc4c3s2)c(OC)c1 | -1.16 (inactive)
Cc1cc(OCC(=O)Nc2ncn[nH]2)c(C)c(C)c1Br | 0.56 (inactive)
Cc1cc(C(=O)NCc2nc(N)n[nH]2)c2c(C)nn(C)c2n1 | 0.15 (inactive)
CN(C)C(=O)N1CCC(C(=O)NC2COCC2Cc2ccncc2)CC1 (stereo unspecified) | -2.62 (inactive)
COc1cc(C(=O)N2CCC(O)(c3ccc(C)cn3)CC2)nc(OC)n1 | -2.73 (inactive)
O=C1CC(c2nnc(Cc3ccc(Cl)cc3)o2)CN1c1ccccc1 (stereo unspecified) | 0.07 (inactive)
COc1ncccc1NC(=O)NCc1nncn1C1CCCCC1 | 0.26 (inactive)
Cn1c(=O)c2c(nc(SCC(=O)Nc3ccc(F)cc3)n2Cc2ccccc2)n(C)c1=O | -1.14 (inactive)
CCc1ccc(CN(Cc2ccco2)C(=O)c2ccccc2Cl)cc1 | 1.11 (inactive)
O=C(c1ccnc(CC2COc3ccccc3C2)c1)N1CCOCC1 (stereo unspecified) | 1.09 (inactive)
COCCN(CCOC)C(=O)c1ccc(-c2ncccc2Cl)cc1 | 0.44 (inactive)
CCOC(=O)c1c(NC(=O)COc2cc(C)ccc2C(C)C)sc(C)c1C | -0.34 (inactive)
O=S(=O)(NCC(c1ccccc1)N1CCc2ccccc21)c1ccccc1 (stereo unspecified) | -0.54 (inactive)
CCC(=O)N1CCc2cc(Br)cc(S(=O)(=O)CCC(=O)N3CCN(c4ccc(F)cc4)CC3)c21 | 3.68 (active)
Cc1[nH]c(=O)[nH]c(=O)c1CC(=O)NCc1ccc(-c2ncon2)cc1 | -1.58 (inactive)
CCOC(=O)c1cnc2c(C)cc(C)cc2c1Nc1ccc(N2CCOCC2)cc1 | -0.2 (inactive)
COc1cc(NC(=O)CCNC(=O)Cn2ccc3ccccc3c2=O)cc(OC)c1OC | 0.24 (inactive)
COc1cc2nc(NCC(C)c3ccccc3)n3nc(-c4ccccc4)nc3c2cc1OC (stereo unspecified) | -0.67 (inactive)
COc1cccc(Cn2c(SCc3ccc(C(=O)N4CCCCC4)cc3)nc3ccncc32)c1 | -4.02 (inactive)
CCCSc1ncc(Cl)c(C(=O)Nc2c(C(=O)Nc3ccccc3)oc3ccccc23)n1 | -0.41 (inactive)
CCOC(=O)c1ccc(-c2ccc(/C=C(\C#N)C(=O)Nc3ccc(OCC)cc3)o2)cc1 | 0.84 (inactive)

Structure (SMILES) | z-score
CCCc1cc(CNC(=O)c2ccc3c(c2)OCC(=O)N3)on1 | 0.27 (inactive)
CCCc1noc(C2CCC(=O)N(Cc3ccc(Cl)cc3)C2)n1 (stereo unspecified) | -0.44 (inactive)
COc1ccc(C2=NC(c3ccncc3)=Nc3ccc(Br)cc3N2)cc1 | -0.81 (inactive)
C#CC(C)(CC)NC(=O)Cn1nnc(-c2ccc(OCc3c(F)cccc3Cl)cc2)n1 (stereo unspecified) | 0.9 (inactive)
Cn1c(=O)nc2n(-c3ccc(Br)cc3)c3cccc(Cl)c3cc-2c1=O | -1.2 (inactive)
COC(=O)c1ccccc1NS(=O)(=O)c1ccc2c(c1)CCCN2C(C)=O | -1.34 (inactive)
CCN(C(=O)Cn1cnc2sc(C)c(S(=O)(=O)N3CCN(c4ncccn4)CC3)c2c1=O)c1ccccc1F | -2.69 (inactive)
CC(C)c1nnsc1C(=O)Nc1ccc(CC(=O)NC2CC2)cc1 | -0.11 (inactive)
COc1ccc(N(C)C(=O)C2CCN(S(=O)(=O)c3cc(Br)cc4c3N(C(C)=O)CC4)CC2)cc1 | -1.87 (inactive)
CC(C)(C)C(Cn1ccnc1)NC(=O)C=Cc1cc(CO)cs1 (stereo unspecified) | 0.54 (inactive)
COc1cc2c(=O)c(S(=O)(=O)c3ccc(C(C)C)cc3)cn(Cc3ccccc3C)c2cc1OC | 0.3 (inactive)
CCOc1ccccc1C(=O)NC1(C(F)(F)F)NC(=O)N(CCc2ccc(OC)c(OC)c2)C1=O (stereo unspecified) | -3.27 (inactive)
COc1ccc(-c2noc(CCC(=O)N(C)c3ccccc3C)n2)cc1 | -1.83 (inactive)
CCCOc1ccc(CNC(=O)C2CCN(c3nn4c(=O)cc(C)nc4s3)CC2)cc1 | 0.43 (inactive)
Cc1c(NC(=O)c2cc(=O)c3ccccc3o2)c(=O)n(-c2ccccc2)n1C | -0.69 (inactive)
CCc1ccc(NC(=O)CN2C(=O)C(c3ccccc3)=NC23CCCCCC3)cc1 | -1.83 (inactive)
CC1CCCCN1Cc1c(O)ccc2c(=O)c(-c3cccc(Cl)c3)c(C(F)(F)F)oc12 (stereo unspecified) | -3.67 (inactive)
COc1ccc(NC(=O)CNC(=O)Cn2ccc3ccccc3c2=O)c(OC)c1 | -2.14 (inactive)
CC(Sc1oc(-c2ccco2)nc1S(=O)(=O)c1ccc(Br)cc1)c1ccccc1 (stereo unspecified) | -1.12 (inactive)
